Screen size: about 1,600 compounds; about 25 (2%) were called active. A call without a number means that no potency is given here. Inconclusive results (about 7%) are left out. The call rests on the fitted dose curve; in most records, active means well fitted inhibition curve with a large enough effect; inconclusive means small, poorly fitted or top-dose-only effect, or effect the other way; inactive means no such curve, though single readings can be large or run the other way. This excerpt belongs to a sample that is enriched for actives.
Molecular target: Runt-related transcription factor 1 (Homo sapiens) + Core-binding factor subunit beta (Homo sapiens) (UniProt Q01196+Q13951)
Sequence (Q01196 whole entry, looked up): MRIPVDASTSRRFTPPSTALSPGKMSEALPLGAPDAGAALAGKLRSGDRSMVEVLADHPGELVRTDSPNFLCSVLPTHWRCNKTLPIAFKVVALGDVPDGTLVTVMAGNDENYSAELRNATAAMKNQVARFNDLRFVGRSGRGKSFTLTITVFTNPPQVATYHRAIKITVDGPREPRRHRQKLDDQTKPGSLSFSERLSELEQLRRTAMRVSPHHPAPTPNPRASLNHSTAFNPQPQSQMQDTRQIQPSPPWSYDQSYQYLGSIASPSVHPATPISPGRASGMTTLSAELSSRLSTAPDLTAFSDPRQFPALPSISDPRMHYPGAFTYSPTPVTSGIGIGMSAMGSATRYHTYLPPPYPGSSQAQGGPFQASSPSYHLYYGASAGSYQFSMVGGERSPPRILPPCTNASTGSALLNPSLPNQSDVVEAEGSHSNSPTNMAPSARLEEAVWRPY
Sequence (Q13951 whole entry, looked up): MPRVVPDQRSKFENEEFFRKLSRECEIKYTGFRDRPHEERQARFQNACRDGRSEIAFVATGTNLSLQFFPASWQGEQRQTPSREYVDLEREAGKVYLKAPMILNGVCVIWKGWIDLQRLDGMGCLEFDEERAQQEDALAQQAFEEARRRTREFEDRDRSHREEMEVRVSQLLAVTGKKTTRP
Assay: qHTS Assay for Compounds Blocking the Interaction Between CBF-beta and RUNX1 for the Treatment of Acute Myeloid Leukemia: Hit Validation with Orthogonal Assay
Settings: CBFbeta-RUNX1 binding orthogonal assay, biochemical; series mostly up to 41 µM
Text: NIH Chemical Genomics Center [NCGC]
NIH Molecular Libraries Probe Production centers Network [MLPCN]
Assay Submitter (PI): Paul Liu
Core Binding Factor (CBF) abnormalities are associated with 20-25% of all acute myeloid leukemias (AML), of which 5-10% are further sub classified as acute myelomonocytic leukemia with eosinophilia, also known as M4Eo in the FAB classification scheme. This subtype of leukemia is usually associated with chromosome 16 inversion (p13:q22). Chromosome 16 inversion results in formation of the fusion oncogene CBFB-MYH11, which encodes the fusion protein CBF-beta-SMMHC.
It has been hypothesized that the interference of CBF-beta and RUNX1 binding could have therapeutic implications for patients with CBF mediated leukemias. We developed a CBF-beta and RUNX1 binding assay in AlphaScreenTM format and optimized it for high throughput screening to search for inhibitors. The goal of this project is to screen MLPCN's compound collection (MLSMR) for identifying the inhibitors of the interaction between CBF-beta and RUNX1 proteins as research probes. If these probes work well in the animal models, the ultimate goal of this project is to development a new drug treatment for this disease.
This assay can not be used to assess how apparent inhibitors interfere with protein binding, and whether inhibitors specifically bind to either protein. Disruption of this protein-protein interaction, through any mechanism, is the intended target activity.
The present data set was run to confirm the activity of hits from the primary screen using an orthogonal assay technology for measuring protein-protein interaction disruption.
A TR-FRET (time resolved fluorescence resonance energy transfer) assay was performed using the same assay buffer, protein concentrations and incubation times as described previously in the AlphaScreen assay, except that terbium (Tb+) labeled anti-his-antibody and XL665 linked streptavidin were used to capture the binding signal. The Tb+ labeled anti-his-antibody captures His(6)-CBF and XL665 linked streptavidin binds to biotin-RUNX1. The binding of RUNX1 to CBFbrings Tb+ and XL665 to proximity resulting in a TR-FRET signal. Briefly, in a white 384-well plate, 10 µl/well of mixture of biotin-RUNX1 and His(6)-CBFwere incubated with 10 µl/well buffer (positive control) or 10 µl/well compounds (negative control) for 20 min followed by an addition of 10 µl/well of Tb+ labeled anti-his(6)-antibody and XL665 linked streptavidin. After 90 min of incubation in the dark, the assay plate was measured in the Envision plate reader using TR-FRET detection mode. For the 1536-well plate format, 3 µl/well mixture of biotin-RUNX1 and His(6)-CBF (30 nM per protein) was incubated with 23 nl/well compound (dissolved in 100% DMSO) or the equivalent DMSO concentration (positive control) for 30 min followed by the addition of 1 µl/well of 0.44 ng Tb+ labeled anti-his(6)-antibody and 5 nM streptavodin-XL665. After 90 min of incubation, the assay plate was measured in the Envision plate reader.
The TR-FRET assay for detecting interaction between HIV-I Tat and […] was similarly performed with the recombinant full-length HIV-I Tat CLADE B and HIV-I Tat Biotin conjugated proteins supplied by Diatheva (Fano, Italy). Briefly, the His-CBF and Biotin-RUNX1 complex at a working concentration of 83.3 nM per protein were pre-incubated in assay buffer for 10 minutes on ice. Then HIV-I Tat or unlabeled CBF were added to reach final concentrations (Supplementary Figure 4b) and incubated for 5 minutes. Finally anti-His antibody and streptavidin-XL665 at a final concentration of 2.2 ng and 5 nM, respectively, were added to the plate, which was incubated for 1 hr prior to reading on the PerkinElmer Envision plate reader.
Keywords: MLSMR, MLPCN, NIH Roadmap, qHTS, NCGC, Core binding factor, CBF, CBF-beta, Acute myeloid leukemia
Potency means the concentration at half of the fitted maximal effect.

| SMILES | Potency |
| --- | --- |
| NC(Cc1cc(O)c(O)cc1O)C(=O)O (stereo not given) | 10 µM (active) |
| O=c1[nH]c(=S)n(-c2ccccc2)c(O)c1C=NCc1ccccn1 | inactive |
| O=C(O)CCCCC1SCC2NC(=O)NC21 (stereo not given) | 0.02 µM (active) |
| CCC(=Nc1cccc(C(F)(F)F)c1)c1c(O)n(C)c(=O)n(C)c1=O | inactive |
| O=C(O)CN1C(=O)CN=C(c2ccccn2)c2cc(Cl)ccc21 | inactive |
| Cc1onc(-c2c(Cl)cccc2Cl)c1C(=O)Nc1ccc2c(C(F)(F)F)cc(=O)oc2c1 | inactive |
| CN(N=O)c1ccc(O)c(O)c1 | 2.51 µM (active) |
| Cc1cc(OC(=O)N(C)C)nc2c1c(C)nn2C | inactive |
| CC1CN=C(Nc2ccc(F)c(Cl)c2)S1 (stereo not given) | inactive |
| CCCCc1ccc(C(=O)O)nc1 | inactive |
| CC(C)[C@@]1(NC(=O)[C@H]2CC3c4cccc5[nH]cc(c45)C[C@H]3N(C)C2)O[C@@]2(O)C3CCCN3C(=O)[C@@H](Cc3ccccc3)N2C1=O (stereo not given in full) | inactive |
| COC1C(OC(=O)c2ccc(C)[nH]2)C(O)C(Oc2ccc3c(O)c(NC(=O)c4ccc(O)c(CC=C(C)C)c4)c(=O)oc3c2Cl)OC1(C)C (stereo not given) | inactive |
| CCC(=NCc1cccnc1)c1c(O)n(-c2ccccc2C)c(=O)[nH]c1=O | inactive |
| CN(N=O)c1cc(O)ccc1O | inactive |
| Cn1c(O)c(/C=N/N2CCOCC2)c(=O)[nH]c1=S | inactive |
